Common to all, as to experiment: DAPPL (digital affinity profiling via proximity ligation, sequencing); 10 mM Tris-HCl pH 7.5, 50 mM NaCl, 1 mM DTT, 4% glycerol, room temperature, 30 min; GST-TFs on glutathione beads, 16-mer random dsDNA library, 0.1% formaldehyde crosslink after washing; high values mean tight binding
For one assay, the target named is T1, FLI1 (Homo sapiens, UniProt Q01543 1-452).
T1 sequence: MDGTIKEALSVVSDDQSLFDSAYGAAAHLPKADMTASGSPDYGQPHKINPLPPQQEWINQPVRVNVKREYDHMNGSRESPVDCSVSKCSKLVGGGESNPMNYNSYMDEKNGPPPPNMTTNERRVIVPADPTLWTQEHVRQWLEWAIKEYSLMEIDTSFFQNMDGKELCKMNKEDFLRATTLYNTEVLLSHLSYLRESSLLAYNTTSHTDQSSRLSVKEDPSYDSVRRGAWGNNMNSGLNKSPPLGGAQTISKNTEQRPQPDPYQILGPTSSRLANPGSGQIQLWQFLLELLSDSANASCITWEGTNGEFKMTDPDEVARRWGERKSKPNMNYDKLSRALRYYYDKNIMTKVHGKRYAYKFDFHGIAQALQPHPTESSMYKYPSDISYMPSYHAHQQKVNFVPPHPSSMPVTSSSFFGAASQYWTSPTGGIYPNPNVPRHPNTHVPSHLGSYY
As to conditions: protein: recombinant; tags: N-terminal GST; dsDNA, one strand shown. Put shortly:
(§1)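 Each value of binding signal is a hexamer's read frequency for a factor divided by the same hexamer's frequency in the tag-only sample. Barcoded, bead-captured GST fusions of human transcription factors made in yeast were pooled with that sample and incubated with 200 nmole of a random double-stranded 16-mer DNA library in Tris/NaCl/DTT/glycerol buffer at room temperature for 30 min. Washing, 0.1% formaldehyde crosslinking, proximity ligation, PCR and Illumina NextSeq500 sequencing followed.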

In a further assay the target is T2, ELK1 (Homo sapiens, UniProt P19419 1-428).
T2 sequence: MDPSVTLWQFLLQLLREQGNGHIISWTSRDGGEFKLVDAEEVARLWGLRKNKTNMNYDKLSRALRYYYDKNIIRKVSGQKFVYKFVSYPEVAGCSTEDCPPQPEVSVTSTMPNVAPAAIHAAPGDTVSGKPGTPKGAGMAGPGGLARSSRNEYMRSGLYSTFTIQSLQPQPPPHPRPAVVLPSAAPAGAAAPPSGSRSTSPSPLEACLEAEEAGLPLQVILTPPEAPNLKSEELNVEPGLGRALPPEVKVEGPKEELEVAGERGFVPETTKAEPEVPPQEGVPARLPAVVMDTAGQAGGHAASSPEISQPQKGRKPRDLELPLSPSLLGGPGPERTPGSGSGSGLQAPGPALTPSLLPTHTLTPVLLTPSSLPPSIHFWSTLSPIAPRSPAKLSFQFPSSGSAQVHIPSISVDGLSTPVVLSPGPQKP
As to conditions: protein: recombinant; tags: N-terminal GST; dsDNA, one strand shown. In short, it runs like this: as §1

A further assay addresses T3, GABPA (Homo sapiens, UniProt Q06546 1-454).
T3 sequence: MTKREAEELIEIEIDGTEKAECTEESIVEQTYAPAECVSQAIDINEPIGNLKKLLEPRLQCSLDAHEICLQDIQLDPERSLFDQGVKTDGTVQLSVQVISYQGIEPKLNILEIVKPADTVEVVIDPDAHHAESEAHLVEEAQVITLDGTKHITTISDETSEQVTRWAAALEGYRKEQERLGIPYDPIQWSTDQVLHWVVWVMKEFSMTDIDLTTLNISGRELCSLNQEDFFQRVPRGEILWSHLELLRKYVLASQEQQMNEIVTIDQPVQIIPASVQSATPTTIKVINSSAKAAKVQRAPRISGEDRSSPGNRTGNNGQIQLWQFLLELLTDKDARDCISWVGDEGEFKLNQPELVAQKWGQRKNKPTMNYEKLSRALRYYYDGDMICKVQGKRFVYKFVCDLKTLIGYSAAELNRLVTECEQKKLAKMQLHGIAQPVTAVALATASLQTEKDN
The settings on record: protein: recombinant; tags: N-terminal GST; dsDNA, one strand shown. Put shortly:
as §1

The target of the next assay is T4, ERG (Homo sapiens, UniProt P11308 1-479).
T4 sequence: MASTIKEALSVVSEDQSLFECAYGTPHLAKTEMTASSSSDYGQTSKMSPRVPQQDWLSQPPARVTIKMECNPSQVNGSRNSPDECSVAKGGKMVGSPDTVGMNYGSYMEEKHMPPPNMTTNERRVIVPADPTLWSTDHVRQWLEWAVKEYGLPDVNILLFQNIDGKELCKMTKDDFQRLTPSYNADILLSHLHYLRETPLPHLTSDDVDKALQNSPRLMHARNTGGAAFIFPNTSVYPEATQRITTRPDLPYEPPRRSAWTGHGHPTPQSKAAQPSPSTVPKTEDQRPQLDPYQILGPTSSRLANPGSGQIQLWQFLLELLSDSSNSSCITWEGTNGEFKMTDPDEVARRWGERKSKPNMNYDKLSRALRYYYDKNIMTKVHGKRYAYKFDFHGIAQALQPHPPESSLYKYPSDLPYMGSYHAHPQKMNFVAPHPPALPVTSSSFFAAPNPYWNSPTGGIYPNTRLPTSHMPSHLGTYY
The settings on record: protein: recombinant; tags: N-terminal GST; dsDNA, one strand shown. In short, it runs like this:
as §1

A further assay concerns the target ELF1 (Homo sapiens, UniProt P32519 1-619). As to conditions: protein: recombinant; tags: N-terminal GST; dsDNA, one strand shown. Put shortly: as §1
The next assay concerns the target T5, EHF (Homo sapiens, UniProt Q9NZC4 1-300).
T5 sequence: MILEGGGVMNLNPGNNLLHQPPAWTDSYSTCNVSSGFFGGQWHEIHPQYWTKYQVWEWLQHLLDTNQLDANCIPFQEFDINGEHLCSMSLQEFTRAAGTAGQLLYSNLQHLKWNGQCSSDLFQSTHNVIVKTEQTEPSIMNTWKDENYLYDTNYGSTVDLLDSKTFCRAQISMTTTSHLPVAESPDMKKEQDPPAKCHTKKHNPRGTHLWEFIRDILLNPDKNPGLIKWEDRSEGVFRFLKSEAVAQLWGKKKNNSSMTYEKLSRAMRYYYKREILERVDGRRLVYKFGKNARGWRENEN
The settings on record: protein: recombinant; tags: N-terminal GST; dsDNA, one strand shown. Put shortly: as §1

The target in a further assay is SPI1 (Homo sapiens, UniProt P17947 1-270). As to conditions: protein: recombinant; tags: N-terminal GST; dsDNA, one strand shown. Put shortly:
as §1

The next assay has as its target SPIB (Homo sapiens, UniProt Q01892 1-262). The settings on record: protein: recombinant; tags: N-terminal GST; dsDNA, one strand shown. In short, it runs like this: as §1
The next assay deals with T6, ELK3 (Homo sapiens, UniProt P41970 1-407).
T6 sequence: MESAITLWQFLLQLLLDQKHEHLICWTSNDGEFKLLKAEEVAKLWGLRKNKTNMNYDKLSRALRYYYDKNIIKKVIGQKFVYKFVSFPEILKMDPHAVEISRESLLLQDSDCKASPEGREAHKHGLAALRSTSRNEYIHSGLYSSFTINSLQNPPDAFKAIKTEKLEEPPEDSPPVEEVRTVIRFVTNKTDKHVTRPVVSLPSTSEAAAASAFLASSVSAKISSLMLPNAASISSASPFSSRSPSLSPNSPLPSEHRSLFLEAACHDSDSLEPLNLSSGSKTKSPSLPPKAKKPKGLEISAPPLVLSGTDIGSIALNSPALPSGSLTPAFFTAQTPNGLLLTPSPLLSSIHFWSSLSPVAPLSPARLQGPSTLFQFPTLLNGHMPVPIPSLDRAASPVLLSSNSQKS
The settings on record: protein: recombinant; tags: N-terminal GST; dsDNA, one strand shown. In short, it runs like this: as §1

The target in a further assay is T7, FEV (Homo sapiens, UniProt Q99581 1-238).
T7 sequence: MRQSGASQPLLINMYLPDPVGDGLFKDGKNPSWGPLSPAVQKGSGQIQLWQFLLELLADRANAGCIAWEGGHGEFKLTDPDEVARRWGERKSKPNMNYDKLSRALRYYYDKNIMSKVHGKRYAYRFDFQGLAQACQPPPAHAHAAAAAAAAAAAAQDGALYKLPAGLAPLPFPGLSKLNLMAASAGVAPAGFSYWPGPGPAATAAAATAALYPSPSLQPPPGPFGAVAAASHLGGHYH
As to conditions: protein: recombinant; tags: N-terminal GST; dsDNA, one strand shown. Put shortly:
as §1

The target of another assay is ETV5 (Homo sapiens, UniProt P41161 1-510). The settings on record: protein: recombinant; tags: N-terminal GST; dsDNA, one strand shown. In short, it runs like this:
as §1

The target in a further assay is HSF1 (Homo sapiens, UniProt Q00613 1-529). The settings on record: protein: recombinant; tags: N-terminal GST; chain copies: 3; dsDNA, one strand shown. Put shortly: as §1
The next assay deals with ELF4 (Homo sapiens, UniProt Q99607 1-663). As to conditions: protein: recombinant; tags: N-terminal GST; dsDNA, one strand shown. Put shortly: as §1
In another assay the target is T8, ELK4 (Homo sapiens, UniProt P28324-2 1-405).
T8 sequence: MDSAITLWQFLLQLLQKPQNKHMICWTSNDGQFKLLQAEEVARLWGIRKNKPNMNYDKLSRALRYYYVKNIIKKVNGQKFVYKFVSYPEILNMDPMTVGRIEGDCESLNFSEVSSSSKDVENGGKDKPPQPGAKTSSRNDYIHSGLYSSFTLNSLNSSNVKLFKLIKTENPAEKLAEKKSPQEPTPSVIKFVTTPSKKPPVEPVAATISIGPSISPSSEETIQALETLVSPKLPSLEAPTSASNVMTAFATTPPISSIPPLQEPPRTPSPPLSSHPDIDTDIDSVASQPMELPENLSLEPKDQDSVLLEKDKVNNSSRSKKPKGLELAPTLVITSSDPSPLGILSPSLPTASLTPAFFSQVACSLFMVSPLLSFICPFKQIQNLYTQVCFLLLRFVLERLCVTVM
The settings on record: protein: recombinant; tags: N-terminal GST; dsDNA, one strand shown. In short, it runs like this:
as §1

For another assay, the target named is T9, ETV2 (Homo sapiens, UniProt O00321 1-342).
T9 sequence: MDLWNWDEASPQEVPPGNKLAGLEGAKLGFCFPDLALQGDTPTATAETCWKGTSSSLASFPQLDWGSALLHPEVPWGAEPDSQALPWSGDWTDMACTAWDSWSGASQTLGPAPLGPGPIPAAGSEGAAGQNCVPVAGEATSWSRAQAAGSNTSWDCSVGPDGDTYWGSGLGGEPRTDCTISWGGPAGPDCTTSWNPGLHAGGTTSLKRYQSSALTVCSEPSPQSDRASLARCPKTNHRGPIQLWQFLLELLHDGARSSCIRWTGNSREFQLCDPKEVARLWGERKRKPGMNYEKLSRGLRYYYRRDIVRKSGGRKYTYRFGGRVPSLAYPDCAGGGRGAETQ
The settings on record: protein: recombinant; tags: N-terminal GST; dsDNA, one strand shown. Put shortly: as §1

The target in the next assay is T10, ELF3 (Homo sapiens, UniProt P78545 1-371).
T10 sequence: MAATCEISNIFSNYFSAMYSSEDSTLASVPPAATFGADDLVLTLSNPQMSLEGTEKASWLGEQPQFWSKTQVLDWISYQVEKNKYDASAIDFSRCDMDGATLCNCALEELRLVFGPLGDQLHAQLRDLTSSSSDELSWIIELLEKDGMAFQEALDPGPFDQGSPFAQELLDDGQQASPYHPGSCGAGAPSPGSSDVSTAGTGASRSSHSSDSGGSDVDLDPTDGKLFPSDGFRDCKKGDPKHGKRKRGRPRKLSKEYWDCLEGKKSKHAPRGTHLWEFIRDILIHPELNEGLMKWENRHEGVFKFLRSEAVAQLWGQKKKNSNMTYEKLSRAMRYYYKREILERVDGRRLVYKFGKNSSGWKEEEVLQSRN
The settings on record: protein: recombinant; tags: N-terminal GST; dsDNA, one strand shown. Put shortly:
as §1

Another assay has as its target CRX (Homo sapiens, UniProt O43186 1-299). The settings on record: protein: recombinant; tags: N-terminal GST; dsDNA, one strand shown. Put shortly:
as §1

A further assay has as its target ETV1 (Homo sapiens, UniProt P50549 1-477). The settings on record: protein: recombinant; tags: N-terminal GST; dsDNA, one strand shown. Put shortly: as §1

The values that follow come from paper PMC7862700, “An all-to-all approach to the identification of sequence-specific readers for epigenetic DNA modifications on cytosine”.

Sequence of ELF4 (Q99607 whole entry): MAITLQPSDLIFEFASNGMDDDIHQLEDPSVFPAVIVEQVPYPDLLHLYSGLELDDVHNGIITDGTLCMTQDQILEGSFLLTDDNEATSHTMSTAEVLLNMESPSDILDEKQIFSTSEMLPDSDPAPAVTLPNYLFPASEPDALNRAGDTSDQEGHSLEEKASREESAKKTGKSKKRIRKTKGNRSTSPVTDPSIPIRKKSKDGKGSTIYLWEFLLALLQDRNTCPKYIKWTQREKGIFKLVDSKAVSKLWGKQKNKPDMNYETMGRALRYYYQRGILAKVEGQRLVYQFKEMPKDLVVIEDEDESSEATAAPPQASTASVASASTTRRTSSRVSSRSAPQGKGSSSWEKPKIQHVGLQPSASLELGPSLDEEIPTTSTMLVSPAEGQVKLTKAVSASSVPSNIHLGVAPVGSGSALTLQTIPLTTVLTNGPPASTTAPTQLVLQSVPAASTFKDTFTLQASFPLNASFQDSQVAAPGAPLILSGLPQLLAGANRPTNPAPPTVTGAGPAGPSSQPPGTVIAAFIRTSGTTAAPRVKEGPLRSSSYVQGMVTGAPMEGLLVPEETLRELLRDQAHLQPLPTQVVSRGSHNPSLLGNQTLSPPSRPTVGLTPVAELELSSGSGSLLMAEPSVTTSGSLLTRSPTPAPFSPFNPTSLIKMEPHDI
Sequence of ETV1 (P50549 whole entry): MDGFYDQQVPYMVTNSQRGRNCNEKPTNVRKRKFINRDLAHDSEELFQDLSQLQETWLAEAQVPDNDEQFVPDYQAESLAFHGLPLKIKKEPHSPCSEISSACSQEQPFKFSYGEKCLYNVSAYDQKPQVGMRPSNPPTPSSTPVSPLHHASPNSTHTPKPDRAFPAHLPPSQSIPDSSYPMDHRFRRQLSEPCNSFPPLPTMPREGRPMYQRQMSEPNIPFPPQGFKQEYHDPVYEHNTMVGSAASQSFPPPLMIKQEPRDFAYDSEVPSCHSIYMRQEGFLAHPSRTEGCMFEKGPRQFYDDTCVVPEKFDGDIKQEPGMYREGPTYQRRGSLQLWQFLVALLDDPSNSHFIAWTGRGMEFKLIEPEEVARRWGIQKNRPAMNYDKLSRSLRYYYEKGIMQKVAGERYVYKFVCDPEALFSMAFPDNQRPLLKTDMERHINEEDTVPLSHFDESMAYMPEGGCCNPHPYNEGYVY
Sequence of CRX (O43186 whole entry): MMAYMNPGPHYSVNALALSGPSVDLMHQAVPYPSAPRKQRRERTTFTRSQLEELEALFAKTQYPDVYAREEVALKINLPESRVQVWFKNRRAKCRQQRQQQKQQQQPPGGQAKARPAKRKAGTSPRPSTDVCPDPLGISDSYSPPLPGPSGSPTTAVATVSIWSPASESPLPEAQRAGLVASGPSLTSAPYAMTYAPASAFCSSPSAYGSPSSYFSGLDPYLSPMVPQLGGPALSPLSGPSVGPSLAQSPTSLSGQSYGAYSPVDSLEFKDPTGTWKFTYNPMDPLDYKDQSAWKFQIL
Sequence of SPIB (Q01892 whole entry): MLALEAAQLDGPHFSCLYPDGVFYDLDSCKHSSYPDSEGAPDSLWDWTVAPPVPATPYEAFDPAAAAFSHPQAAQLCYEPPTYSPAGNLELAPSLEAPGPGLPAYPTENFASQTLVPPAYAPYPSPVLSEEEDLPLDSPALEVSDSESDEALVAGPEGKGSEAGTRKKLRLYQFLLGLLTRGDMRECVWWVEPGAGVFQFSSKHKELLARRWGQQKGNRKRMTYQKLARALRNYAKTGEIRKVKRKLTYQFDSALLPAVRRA
Sequence of ETV5 (P41161 whole entry): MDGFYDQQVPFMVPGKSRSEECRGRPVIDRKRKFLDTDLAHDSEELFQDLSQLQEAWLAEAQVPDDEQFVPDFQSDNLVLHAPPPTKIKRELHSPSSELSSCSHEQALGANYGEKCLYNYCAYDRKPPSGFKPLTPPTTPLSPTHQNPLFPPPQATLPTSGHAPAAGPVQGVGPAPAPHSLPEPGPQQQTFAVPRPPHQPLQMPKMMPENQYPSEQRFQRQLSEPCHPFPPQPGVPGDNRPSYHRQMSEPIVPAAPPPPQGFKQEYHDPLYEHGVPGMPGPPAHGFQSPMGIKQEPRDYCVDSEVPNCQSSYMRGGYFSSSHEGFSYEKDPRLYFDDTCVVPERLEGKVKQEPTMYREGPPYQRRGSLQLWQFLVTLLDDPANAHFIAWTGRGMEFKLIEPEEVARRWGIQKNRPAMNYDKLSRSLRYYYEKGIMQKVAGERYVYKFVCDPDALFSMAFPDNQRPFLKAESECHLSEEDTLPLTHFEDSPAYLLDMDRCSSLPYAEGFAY
Sequence of HSF1 (Q00613 whole entry): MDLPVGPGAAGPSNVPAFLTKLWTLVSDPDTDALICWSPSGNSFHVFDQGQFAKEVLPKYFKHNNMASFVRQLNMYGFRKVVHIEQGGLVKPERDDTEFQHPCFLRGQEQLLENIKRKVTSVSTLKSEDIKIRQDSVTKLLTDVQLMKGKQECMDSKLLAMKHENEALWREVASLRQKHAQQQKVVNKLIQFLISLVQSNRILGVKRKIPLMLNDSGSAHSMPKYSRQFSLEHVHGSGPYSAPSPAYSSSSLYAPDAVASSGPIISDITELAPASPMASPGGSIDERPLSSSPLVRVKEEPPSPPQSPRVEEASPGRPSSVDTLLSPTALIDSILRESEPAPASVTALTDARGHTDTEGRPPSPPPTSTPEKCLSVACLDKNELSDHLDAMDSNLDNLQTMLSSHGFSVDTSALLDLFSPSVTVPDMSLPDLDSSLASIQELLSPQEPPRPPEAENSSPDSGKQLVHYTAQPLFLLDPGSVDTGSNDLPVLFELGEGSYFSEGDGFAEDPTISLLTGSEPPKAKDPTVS
Sequence of ELF1 (P32519 whole entry): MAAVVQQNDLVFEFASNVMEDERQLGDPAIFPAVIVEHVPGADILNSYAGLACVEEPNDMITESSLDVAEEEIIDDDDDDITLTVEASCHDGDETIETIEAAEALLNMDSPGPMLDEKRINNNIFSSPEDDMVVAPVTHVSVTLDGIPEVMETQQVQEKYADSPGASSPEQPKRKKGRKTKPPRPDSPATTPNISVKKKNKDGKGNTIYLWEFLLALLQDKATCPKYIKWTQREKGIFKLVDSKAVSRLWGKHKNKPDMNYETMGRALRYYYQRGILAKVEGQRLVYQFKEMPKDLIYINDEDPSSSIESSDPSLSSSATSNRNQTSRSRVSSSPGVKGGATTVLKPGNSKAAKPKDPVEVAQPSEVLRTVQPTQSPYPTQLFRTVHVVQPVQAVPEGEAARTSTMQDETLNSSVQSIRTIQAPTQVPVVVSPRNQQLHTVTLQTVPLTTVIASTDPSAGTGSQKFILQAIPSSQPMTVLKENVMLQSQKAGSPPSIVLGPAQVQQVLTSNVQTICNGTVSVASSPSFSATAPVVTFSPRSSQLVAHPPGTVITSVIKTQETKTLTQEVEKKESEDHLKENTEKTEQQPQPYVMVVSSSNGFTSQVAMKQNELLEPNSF

Consider ACAAGC, for which the binding signal in the assay with FLI1 was 1.1 fold enrichment (6-mer frequency, TF over GST control); in the assay with ELK1, 1.11 fold enrichment (6-mer frequency, TF over GST control); in the assay with GABPA, 1.09 fold enrichment (6-mer frequency, TF over GST control); with ERG, 1.08 fold enrichment (6-mer frequency, TF over GST control); with ELF1, 1.1 fold enrichment (6-mer frequency, TF over GST control); in the assay with EHF, 1.08 fold enrichment (6-mer frequency, TF over GST control). In addition, the binding signal is 1.04 fold enrichment (6-mer frequency, TF over GST control) in the assay with SPI1; 1.12 fold enrichment (6-mer frequency, TF over GST control) in the assay with SPIB; 1.16 fold enrichment (6-mer frequency, TF over GST control) in the assay with ELK3; 1.09 fold enrichment (6-mer frequency, TF over GST control) with FEV; 1.12 fold enrichment (6-mer frequency, TF over GST control) with ETV5; 1.01 fold enrichment (6-mer frequency, TF over GST control) in the assay with HSF1. The binding signal in the assay with ELF4 is 1.13 fold enrichment (6-mer frequency, TF over GST control); with ELK4, 1.12 fold enrichment (6-mer frequency, TF over GST control); with ETV2, 1.06 fold enrichment (6-mer frequency, TF over GST control); with ELF3 it was 1.07 fold enrichment (6-mer frequency, TF over GST control); with CRX it was 1.07 fold enrichment (6-mer frequency, TF over GST control); with ETV1, 1.16 fold enrichment (6-mer frequency, TF over GST control).
